# ChEMBL document CHEMBL3988442, “University of Dundee, Small-Polar-MMV Screening Library” (2021)
# About 13,000 (27%) of roughly 48,000 compounds showed an effect of 50% or more. The list shows a part of the results.
# Tested on: Wolbachia pipientis
# Assay: Anti-Wolbachia Cell-Based Screen
# Type: functional
# Set-up: scale not given: in the data most compounds retested in dose-response had high values
# Conditions: 5 µM
row,Structure (SMILES),Percent Effect [%]
1,Cc1ncsc1CN1C[C@@H](OCC(=O)N(C)C)[C@H]2OCCC[C@H]21.O=C(O)C(F)(F)F,-4.628
2,CCOCC1CN(c2ccc(C)nn2)Cc2nn(CC)cc21.O=C(O)C(F)(F)F.O=C(O)C(F)(F)F (centres undefined),10.42
3,Cn1cc(-c2cnc3n2CCC32CCN(S(=O)(=O)C3CC3)CC2)cn1.O=C(O)C(F)(F)F,2.089
4,Cc1ccc(S(=O)(=O)N2C[C@H](C3CC3)[C@@H](N)C2)cc1F,-0.3318
5,COc1c(C(=O)NCc2cccnc2)nnn1Cc1ccc(C)cc1,7.937
6,CC1COCCN1Cc1nc(-c2ccc(Br)s2)no1 (centres undefined),104.9
7,O=C(NCc1nnc2n1CCC2)N(Cc1ccco1)C1CC1,0.3443
8,CCOc1ccccc1N(C)C(=O)c1cscn1,11.28
9,CNC(=O)N1CCC(NC(=O)c2cnn(C)c2)CC1,87.43
10,COCCC1(CO)CCCN(Cc2ccc(C(F)(F)F)cc2)C1 (centres undefined),-12.26
11,Cc1ccc(O)c(CN2CCn3nc(C(=O)N4CCCC4)cc3C2)n1,-10.87
12,CNc1cc(C2CCCN2Cc2ccccc2C(=O)O)ccn1 (centres undefined),-9.621
13,COc1ccccc1CN(Cc1nc(CC(C)C)no1)C1CC1,68.8
14,COc1ccc(CC(C)Nc2cccc(SC)c2)cc1 (centres undefined),111.5
15,CCc1nc(C2CCCN(C(=O)C3=NN(CC)C(=O)CC3)C2)no1 (centres undefined),20.67
16,O=C1CCNc2ccc(F)cc2CN1Cc1ccccc1,102.2
17,COc1ccc([C@@H]2NC(=O)N[C@H]3OCCC[C@H]32)cc1,92.15
18,COc1ccccc1CC(=O)NS(=O)(=O)c1ccc(C(N)=O)cc1,6.119
19,CC(C)CC(C)NCc1cccnc1N1CCOCC1 (centres undefined),1.673
20,Cc1cc(N2CCC(n3cc(CN4CCSCC4)nn3)CC2)ccn1,-12.68
21,CCc1cccc(C)c1NC(=O)c1ccccc1N(C)S(C)(=O)=O,89.09
22,Cc1cc(CN2CCOC(C)(C(=O)N3CCOCC3)C2)no1 (centres undefined),109.8

row,Structure (SMILES),Percent Effect [%]
1,N#Cc1ccc(C(=O)N2CCOC[C@H](Oc3cnccn3)C2)cc1,-4.484
2,CC(C)[C@H]1CN(CCS(C)(=O)=O)C[C@@H]1NC(=O)c1ccc(=O)[nH]c1,-6.33
3,CCCc1nnc(NC2CCN(CCO)CC2)o1,-14.34
4,CC(=O)N1CCN(C(=O)CNc2ccc3sccc3c2)CC1,-10.18
5,CCC1CCC(NCCN2CCOCC2)CC1 (centres undefined),-1.764
6,COc1ccc(CN(C)[C@@H]2CN(C(=O)c3ccccc3)C[C@H]2O)cc1,114.6
7,CC(c1ccco1)N(C)Cc1nc2c(cnn2C)c(=O)[nH]1 (centres undefined),2.011
8,CCOCCN1CCN(CC2(O)CCCCC2)CC1,-2.649
9,COCCCN1C(=O)CC[C@H]2CN(c3cnc4ccccc4n3)CC[C@H]21,2.221
10,Cn1cc(CN2C[C@@H]3COC[C@]3(COc3ccc(C#N)cn3)C2)cn1,-1.317
11,COc1ccc(NC(C)C(=O)N2CCCC2)cn1 (centres undefined),2.582
12,Cc1nccc(N2C[C@@H](CN3CCCC3)[C@@H](CO)C2)n1,109.4
13,COCCN(CCN(C)C)C(=O)NC1CC1,-6.538
14,Cc1ccc2nc(CN3CCCCC3C(=O)N3CCOCC3)cn2c1 (centres undefined),89.82
15,Cc1cccc(OCCNC(=O)Cn2ccc(C)cc2=O)c1,104.8
16,CN(Cc1ccoc1)C(=O)C1CCN(C(=O)C2CCCC2)CC1,-1.17
17,CSc1nc(C2CC2)nc(C)c1C(=O)NCc1ccco1,-1.039
18,CN(CCO)C(=O)Nc1ccn(-c2cccc(C(F)(F)F)c2)n1,-1.058
19,COCCN1CCC(NCc2ccc(Cl)cc2)C1 (centres undefined),79.9
20,CN1CC(=O)N(c2cccc(F)c2)CC12CCN(Cc1ccccn1)C2 (centres undefined),2.437
21,Cc1nc(NC2CCN(C(=O)C3CC3)CC2)c2cnn(C)c2n1,200.9
22,Cc1cccc(C2(O)CCN(C(=O)c3ccccn3)CC2)c1C,8.443

row,Structure (SMILES),Percent Effect [%]
1,Cc1ccccc1-c1csc2c(=O)[nH]c(N3CCCC(C(=O)O)C3)nc12 (centres undefined),12.14
2,CC(=O)N1CCN(C(=O)C2SCCc3sccc32)CC1 (centres undefined),-2.542
3,CC(C)n1cnnc1CN(C)C1CCCNC1 (centres undefined),-12.15
4,Cc1cc(C)n(CC2CCCN2C(=O)CCCNc2ncccn2)n1 (centres undefined),-5.56
5,Cc1ccccc1CN1C[C@@H]2CC[C@H](C1)N(CC1CCC1)C2=O,-3.68
6,CCc1nnsc1C(=O)N(C)Cc1ccc(Br)o1,14.42
7,N#Cc1cccc(CN2CC3(CCCCN3c3cccnc3)CC2=O)c1.O=C(O)C(F)(F)F (centres undefined),9.304
8,O=C(N1CCOCC(O)C1)C1(c2ccc(Cl)cc2)CCC1 (centres undefined),-14.09
9,COc1ccnc(N2Cc3cnc(C(C)(C)C)nc3C2)n1,-13.37
10,Cc1ccc(S(N)(=O)=O)cc1C(=O)NC1CCCN(C)C1 (centres undefined),108
11,CC(NC(=O)NCC1(c2ccc(Cl)cc2)CC1)c1nncn1C (centres undefined),123.5
12,CNC(=O)C1(N2CCC[C@H]2C(=O)NC2CCOCC2)CCOCC1.Cl,-3.696
13,COc1ccc(CCC(=O)N2CCCC2Cn2cc(C)cn2)cc1F (centres undefined),-0.1438
14,Cc1cccc(C2(NC(=O)CCCn3cncn3)CCCC2)c1,-10.46
15,COc1cccc(NC(=O)NCC(Cc2cnn(C)c2)C(N)=O)c1 (centres undefined),2.392
16,O=C(O)C(F)(F)F.O=C(O)C(F)(F)F.O=C(c1ccnnc1)N1CCN(Cc2cccnc2)c2ncccc2C1,97.06
17,CN(C)C(=O)CN1CCCC1c1cccc(Cc2ccccc2F)n1 (centres undefined),121.7
18,Cc1ccc(CCCC(=O)N(C)CCN2CCOCC2)cc1,-4.729
19,CNc1nc(CN2C[C@@H](NC(C)=O)[C@H](c3ccc(C)o3)C2)cs1,0.1699
20,CCC1=NN2C(=N)/C(=C/c3cccc(Cl)c3)C(=O)N=C2S1,3.278
